PubChem BioAssay (Tox21)
Inconclusive results are not listed. Entries that show only a call come without a potency. Activity calls are given as the source filed them. Calls follow the shape of the dose curve; as a rule, active = well fitted activation curve with a large enough effect in the signal ratio in the repeat runs (not every such curve was filed as active); inconclusive = weak or mixed curves, or effect the other way; inactive = no such curve, though single readings can be large or run the other way; the % refers to the signal ratio.

assay: qHTS assay for small molecule agonists of the antioxidant response element (ARE) signaling pathway (AID 743202); details: HepG2 ARE-bla reporter, beta-lactamase FRET, 16 h; series mostly up to 73.3 µM
Text: U.S. Tox21 Program National Center for Advancing Translational Sciences [NCATS] NIH Chemical Genomics Center [NCGC] U.S. Environmental Protection Agency [EPA] National Institutes of Environmental Health Sciences [NIEHS] National Toxicology Program [NTP] U.S. Food and Drug Administration [FDA] Tox21 Assay Overview: Oxidative stress has been implicated in the pathogenesis of a variety of diseases ranging from cancer to neurodegeneration. The antioxidant response element (ARE) signaling pathway plays an important role in the amelioration of oxidative stress. The CellSensor ARE-bla HepG2 cell line (Invitrogen) can be used for analyzing the Nrf2/antioxidant response signaling pathway. Nrf2 (NF-E2-related factor 2) and Nrf1 are transcription factors that bind to AREs and activate these genes. The CellSensor ARE-bla Hep G2 cell line contains a beta-lactamase reporter gene under control of the Antioxidant Response Element (ARE) stably integrated into HepG2 cells. The activation of the report gene under culture conditions can be detected by fluorescence intensity. This cell line has been used to screen the Tox21 10K compound library to identify agonists that induce oxidative stress.
Tox21 Assay Protocol Summary: The ARE-bla cells were dispensed at 2,000 cells/5 ul/well in 1536-well black wall/clear bottom plates using a Multidrop dispenser. After the assay plates were incubated at a 37 C/5% CO2 incubator for 5 hours, 23 nL of compounds dissolved in DMSO, positive controls or DMSO only was transferred to the assay plate by a pin tool. The plates were incubated at 37 C for 16 hours. After 1 uL of LiveBLAzer B/G FRET substrate was added using a Flying Reagent Dispenser, the plates were incubated at room temperature for 2 hours, and fluorescence intensity was measured by an Envision plate reader.

| Compound | Potency | activation |
| --- | --- | --- |
| Cc1coc2ccccc2c1=O | inactive | – |
| NC(CCC(=O)O)C(=O)O (stereo not given) | inactive | – |
| CCCC(C)C(=O)OCC (stereo not given) | inactive | – |
| Cc1ccc(-c2ccccc2C#N)cc1 | inactive | – |
| CC1=NN(c2cc(S(=O)(=O)O)ccc2Cl)C(=O)C1N=Nc1ccccc1 (stereo not given) | inactive | – |
| CCCCOCCOC(=O)CCCCCCCCC(=O)OCCOCCCC | inactive | – |
| C[C@@H]1CCC[C@H](C)N1 | inactive | – |
| CCN[C@H]1C[C@H](C)S(=O)(=O)c2sc(S(N)(=O)=O)cc21 | inactive | – |
| COc1ccccc1OCC1CNC(=O)O1 (stereo not given) | inactive | – |
| C=C(C)C(=O)OCC(O)CO (stereo not given) | inactive | – |
| C=CC(C)(CCC=C(C)C)OC(=O)CC (stereo not given) | inactive | – |
| C=C[Si](OC(C)=O)(OC(C)=O)OC(C)=O | inactive | – |
| CC(COc1ccccc1)NN (stereo not given) | inactive | – |
| CC1=C(C/C=C(\C)CCC[C@H](C)CCC[C@H](C)CCCC(C)C)C(=O)c2ccccc2C1=O | inactive | – |
| COc1cc(-c2ccc(=O)[nH]n2)ccc1OC(F)F | inactive | – |
| Clc1cc(Cl)c(Cl)nc1Cl | inactive | – |
| CC(C)C(=O)OC(=O)C(C)C | inactive | – |
| [K+] | inactive | – |
| CCCC[N+](C)(CCCC)CCCC | inactive | – |
| Nc1ccn([C@@H]2O[C@H](CO)[C@@H](O)[C@@H]2O)c(=O)n1 | inactive | – |

| Compound | Potency | activation |
| --- | --- | --- |
| COc1c(N2CCNC(C)C2)c(F)cc2c(=O)c(C(=O)O)cn(C3CC3)c12 (stereo not given) | inactive | – |
| C[N+]1(C)CCCC(OC(=O)C(O)(c2ccccc2)c2ccccc2)C1 (stereo not given) | inactive | – |
| CCO[Si](OCC)(OCC)c1ccccc1 | inactive | – |
| c1ccc2sc(SN3CCOCC3)nc2c1 | inactive | – |
| CO/N=C(\C(=O)N[C@@H]1C(=O)N2C(C(=O)O)=C(CSc3nc(=O)c(O)nn3C)CS[C@H]12)c1csc(N)n1 | inactive | – |
| O=C(O)CNC(=O)c1ccc(CO)o1 | inactive | – |
| Cc1ccccc1N=C(N)N=C(N)N | inactive | – |
| Cc1ccc(C(=O)c2ccccc2)cc1 | inactive | – |
| CN1CC(=O)N/C1=N/C(=O)Nc1cccc(Cl)c1 | inactive | – |
| NCCCC[C@H](N[C@@H](CCc1ccccc1)C(=O)O)C(=O)N1CCC[C@H]1C(=O)O | inactive | – |
| OCCc1ccccn1 | inactive | – |
| Cc1ccc(C(=O)Nc2ccc(S(=O)(=O)O)c3cc(S(=O)(=O)O)cc(S(=O)(=O)O)c23)cc1NC(=O)c1cccc(NC(=O)Nc2cccc(C(=O)Nc3cc(C(=O)Nc4ccc(S(=O)(=O)O)c5cc(S(=O)(=O)O)cc(S(=O)(=O)O)c45)ccc3C)c2)c1 | inactive | – |
| NC(=O)N1c2ccccc2CC(=O)c2ccccc21 | inactive | – |
| Cc1cc(C)c(N=Nc2c(O)c(S(=O)(=O)O)cc3cc(S(=O)(=O)O)ccc23)cc1C | – | -8.59% [at 8.36 µM] (inactive) |
| CCCCCCC1CCC(=O)O1 (stereo not given) | inactive | – |
| CN(C)[C@@H]1C(=O)C(C(=O)NCN2CCCC2)=C(O)[C@@]2(O)C(=O)C3=C(O)c4c(O)cccc4[C@@](C)(O)C3C[C@@H]12 (stereo not given in full) | inactive | – |
| CN(C)CCCN(C)CCCN(C)C | inactive | – |
| CCN(CC#N)c1cccc(C)c1 | inactive | – |
| C=C(C)C(=O)OCC1CCCO1 (stereo not given) | inactive | – |
| CC(C)(C)C(=O)c1ccccc1 | inactive | – |
